Test [1] in a line: HUVEC growth inhibition – cell-based, human, primary screen (AID 575;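 active means viability at or below 30% in both replicate assays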;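 further: 100% = median of untreated cell wells with 0.1% DMSO on each plate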). Particulars: HUVEC proliferation, CellTiter-Glo luminescence, 72 h; at 10 µM; stronger effect = lower value. A general note: ATP-based viability assays read luminescence as a measure of living cells.
Test [2] in a line: growth inhibitors of H69AR lung tumor, primary screen, human, duplicate replicates (AID 580;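 active means viability at or under a set limit in both replicates, limit being median viability minus 3 SD, cut at about 48% in these data, passing the limit was not always enough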;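 further: 100% = mean luminescence of untreated wells and 0% = no signal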). Particulars: H69AR lung tumor cells viability, ATP luminescence, 72 h; at 10 µM; stronger effect = lower value.
A short description of test [3]: reversal of MRP1-mediated doxorubicin resistance, pilot screen, H69AR cells, doxorubicin co-treatment (AID 601;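 active means viability loss from added drug above about 55%, and viability with drug at most 40%, in both replicates, limit read from the data, passing the limit was not always enough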). Particulars: CellTiter-Glo, 72 h, at 10 µM; for differential viability (reversal): stronger effect = higher value.
Test [4] is described as follows: 384-well plate pilot, post-Golgi transport modulator project, inhibition of yeast transport mutant growth (AID 636; in the data active means inhibition above about 31%). Particulars: absorbance 615 nm, about 18 h, stronger effect = higher value.
The nature of test [5]: growth suppression of yeast trafficking mutant, preliminary HTS, modulators of trafficking downstream of Golgi apparatus project, 1536-format plate, OD 615 nm (AID 637; in the data active means inhibition above about 30%). Particulars: yeast transport mutant growth, absorbance 615 nm, 18 h; stronger effect = higher value.
A short description of test [6]: OD615 S. cerevisiae growth inhibition, permissive medium, pilot counter-assay, permissive growth control for S. cerevisiae lifespan shortening project (AID 705). Particulars: OD615, 24 h, at 10 µM, stronger effect = higher value.
Test [7] can be described thus: Restrictive medium S. cerevisiae growth inhibition, OD615, pilot screen of yeast lifespan reduction project, restrictive growth control (AID 706;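 active means growth inhibition above a set limit, 3 SD over mean compound inhibition, in both replicates, cut at about 43% in these data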;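 further: modified DeaD lifespan yeast strain shifted to restrictive glucose medium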). The settings on record: OD615, 48 h, at 10 µM, stronger effect = higher value.
A short description of test [8]: viability gain of MRP-1-high H69AR cells under doxorubicin, pilot screen, MRP-1 activator project, CellTiter-Glo, duplicate (AID 807;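 active means viability increase at or above a cutoff of the median across tested compounds plus 3 SD, cut at about 8.5% in these data, passing the limit was not always enough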;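 further: compound pretreatment 18-22 h then 72 h combined with doxorubicin; 0% = doxorubicin alone and 100% = vehicle without doxorubicin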). Particulars: H69AR viability with doxorubicin, CellTiter-Glo luminescence; at 10 µM; stronger effect = higher value.
Test [9] is described as follows: growth suppression of beta-catenin knockout HCT116, pilot screen, human colon tumor cells (AID 823;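 active means cell viability at or below a set limit in both duplicate runs, the limit being the all-compound median minus 4 SD, cut at about 23% in these data, passing the limit was not always enough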;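 further: 0% = wells killed by 20 µM Hyamine and 100% = untreated DMSO cell wells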). Particulars: CellTiter-Glo, 60 h, at 10 µM, stronger effect = lower value.
Test [10] in a line: inhibitors of the yeast RAM network, pilot screen, dse1pr::URA3 reporter, 5-FOA selection (AID 869;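 active means inhibition over a set limit, the all-compound mean plus 3 SD, in both replicate runs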;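 further: 0% = DMSO wells with no growth and 100% = 10 µM 1-NA-PP1 with full growth; RAM network block rescues cells from 5-FOA so hits raise OD615 growth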). Particulars: S. cerevisiae dse1pr::URA3 5-FOA growth, OD615, 2 d; at 10 µM; stronger effect = higher value; strain carries analog-sensitive mutant Cbk1 kinase.
Test [11] can be described thus: RAM signaling pathway blockade in yeast – S. cerevisiae, Pdr1DBD-CYC8 efflux-inhibited sensitized strain, primary screen (AID 1298;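 active means RAM network inhibition above 8.4% in each of two replicates, 3 SD over the compound average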;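 further: 0% = DMSO untreated cells without growth and 100% = 10 µM 1-NA-PP1 full growth; higher means more yeast growth rescued from 5-FOA killing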). The settings on record: S. cerevisiae cbk1-as DSE1-URA3 strain, 5-FOA growth OD615, 2 d; at 50 µM; stronger effect = higher value.
Test [12] can be described thus: growth suppression of PTEN-deleted HCT116, pilot screen, cell-based, HCT116 clonal line, CellTiter-Glo (AID 824;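 active means viability at or below 27.92% in each of two runs, the all-compound median minus 4 SD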;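 further: 0% = 20 µM Hyamine control and 100% = vehicle cell control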). The settings on record: 60 h, at 10 µM, stronger effect = lower value.
[13] abbreviates: H69AR cells + 2 uM doxorubicin, measured here: viability with 2 uM doxorubicin, stronger effect = lower value.
Setting [14] is: H69AR cells, compound alone cytotoxicity.

Results filed as inconclusive are left out. Activity calls are given as the source filed them.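 How the source made its calls, unless noted: active means growth inhibition above 25% in both replicates, a cutoff set 3 SD above the mean; inconclusive means above 25% in only one replicate; inactive means the rest.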

A word on the viability: it is a read-out of living cells in per cent, often relative to untreated cells. One may read the inhibition as the relative decrease from the control value, in per cent.

Turning to `O=C(NCc1cccs1)C(Cc1ccccc1)NS(=O)(=O)c1cccs1` (configuration not stated), the viability in test [1] was 95.7% (inactive); in test [2] it was 91.7% (inactive); in test [3] (setting [13]), 87.2%; in test [3] (setting [14]), 91.7%; in test [9] it was 94.3% (inactive). Besides, in [3] (H69AR cells + 2 uM doxorubicin), the differential viability (reversal) is 4.5% (inactive). Further, the inhibition in test [4] is -3.16% (inactive); in test [5], 5.08% (inactive); in test [10], 1.43% (inactive). The results for the growth inhibition in [6] and in test [7] were -17.7% (inactive) and -8.73% (inactive), respectively. Moreover, in [8], the viability increase is -1.46% (inactive). Further, the RAM network inhibition in [11] is 4.56% (inactive).
Take `CC(c1ccco1)N(C(=O)c1ccc(S(=O)(=O)N2CCCCC2)cc1)c1ccccn1` (configuration not stated): the viability in test [1] was 87.5% (inactive); in test [2], 86% (inactive); in test [3] (setting [13]), 94.2%; in test [3] (setting [14]), 86%; in test [9], 97.4% (inactive). Also, in test [3] (H69AR cells + 2 uM doxorubicin), the differential viability (reversal) was -8.22% (inactive). Moreover, the inhibition in test [4] was -4.03% (inactive); in test [5], 1.27% (inactive); in [10] it was 1.19% (inactive). The figures for the growth inhibition in [6] and in [7] were -17.7% (inactive) and 2.26% (inactive), respectively. In test [8], the viability increase is -4.13% (inactive). Moreover, the RAM network inhibition in test [11] was 3.18% (inactive).
Take `CC(C)c1ccc(-c2nc(N3CCCCC3)[nH]c(=O)c2C#N)cc1`: the viability in test [1] was 83.3% (inactive); in [2], 88.3% (inactive); in test [3] (setting [13]), 87.5%; in test [3] (setting [14]), 88.3%; in test [9], 102% (inactive). For the same compound, the differential viability (reversal) in test [3] (H69AR cells + 2 uM doxorubicin) is 0.79% (inactive). The inhibition in [4] was 0.92% (inactive); in [5] it was -3.49% (inactive); in test [10], 2.5% (inactive). Also, the growth inhibition was -17.7% (inactive) in [6] and 3.37% (inactive) in test [7]. The viability increase in test [8] was -2.54% (inactive). For the same compound, in test [11], the RAM network inhibition was 8.32% (inactive).
Regarding `COc1ccccc1-c1nc(-c2ccc(Br)cc2)no1`, the values for the growth inhibition in test [6] and in [7] were 4.16% (inactive) and -2.73% (inactive), respectively. Further, the viability increase in test [8] was -3.88% (inactive). In addition, the results for the viability in test [9] and in test [12] were 84.2% (inactive) and 94.1% (inactive), respectively. Moreover, the RAM network inhibition in [11] was 5.02% (inactive).
For the compound `O=c1c2ccccc2nc2c3ccccc3ncn12`, the growth inhibition is -15.1% (inactive) in [6] and -15.2% (inactive) in test [7]. For the same compound, the viability increase in test [8] was -0.34% (inactive). The results for the viability in test [9] and in [12] were 103% (inactive) and 101% (inactive), respectively. Also, the RAM network inhibition in test [11] was 6.01% (inactive).
As to `O=C(NCc1ccccc1Cl)C1CCN(C(=O)c2sccc2-n2cccc2)CC1`, the growth inhibition in [6] is -17.6% (inactive); in [7], -12% (inactive). Further, the viability increase in test [8] is -2.65% (inactive). Also, the results for the viability in [9] and in test [12] were 99.2% (inactive) and 86.8% (inactive), respectively. Also, the RAM network inhibition in test [11] is 8.69% (inactive).
On to `CC(C)=CC(=O)OCC(=O)NC(=O)NC(C)(C)C`, for which the viability in test [1] is 103% (inactive); in test [2] it was 97% (inactive); in test [3] (setting [13]), 101%; in [3] (setting [14]), 97%; in test [9] it was 104% (inactive). The differential viability (reversal) in [3] (H69AR cells + 2 uM doxorubicin) was -3.87% (inactive). For the same compound, the inhibition was 0.52% (inactive) in test [4], -3.97% (inactive) in test [5] and 2.76% (inactive) in test [10]. The growth inhibition was 1.02% (inactive) in test [6] and 3.65% (inactive) in test [7]. Besides, the viability increase in test [8] is -3.01% (inactive). In test [11], the RAM network inhibition was 2.91% (inactive).
Consider `CC(C)c1ccc(OC(=O)NCCO)cc1`, for which the growth inhibition in test [6] was 4.54% (inactive); in test [7], -4.21% (inactive). Further, the viability increase in [8] was 0.33% (inactive). The viability is 98.9% (inactive) in test [9] and 104% (inactive) in [12]. For the same compound, the RAM network inhibition in test [11] is 4.79% (inactive).
Consider `Cc1ccc(C)c(N2CCN(CCCNC(=O)Cn3cc4c(n3)CCCCC4)CC2)c1`, for which the viability in test [1] was 2.8% (active); in test [3] (setting [13]) it was 68.4%; in [3] (setting [14]), 37.1%; in test [12], 19.6% (active). In test [3] (H69AR cells + 2 uM doxorubicin), the differential viability (reversal) is -31.3% (inactive). The inhibition in [4] was -2.69% (inactive); in test [5], 4% (inactive); in test [10] it was 0.495% (inactive). The growth inhibition is -6.4% (inactive) in test [6] and -0.285% (inactive) in test [7]. The viability increase in test [8] was -7.67% (inactive). For the same compound, the RAM network inhibition in [11] was 4.06% (inactive).
For the compound `N#Cc1nc(-c2ccc(F)cc2)oc1NCCN1CCOCC1`, the growth inhibition is -0.47% (inactive) in test [6] and -8.75% (inactive) in test [7]. In [8], the viability increase is -2.06% (inactive). Moreover, the results for the viability in test [9] and in [12] were 96% (inactive) and 92.3% (inactive), respectively. The RAM network inhibition in [11] is 7.83% (inactive).
As to `CCCCOc1ccc(S(=O)(=O)Nc2cc(OC)ccc2OC)cc1`, the results for the growth inhibition in test [6] and in test [7] were -1.52% (inactive) and -16.5% (inactive), respectively. Moreover, in test [8], the viability increase was 0.92% (inactive). The values for the viability in [9] and in [12] were 54.8% (inactive) and 71.3% (inactive), respectively. For the same compound, the RAM network inhibition in test [11] is 7.83% (inactive).
With `CC1Cn2c(nnc2-c2ccccc2O)S1` (configuration not stated), the growth inhibition in test [6] is -13.6% (inactive); in test [7], -21.9% (inactive). Also, the viability increase in test [8] is -1.33% (inactive). Further, the viability in test [9] was 115% (inactive); in test [12] it was 98.2% (inactive). Moreover, the RAM network inhibition in test [11] is 5.23% (inactive).
With `CCC(=O)N1c2ccccc2-c2nnc(SC)nc2OC1c1ccc(OC)c(OC)c1` (configuration not stated), the growth inhibition in test [6] was -7.65% (inactive); in test [7], -7.5% (inactive). Also, the viability increase in test [8] is -2.71% (inactive). The results for the viability in test [9] and in test [12] were 102% (inactive) and 94.1% (inactive), respectively. Further, the RAM network inhibition in test [11] was 1.85% (inactive).
As for `O=S(=O)(NCC(O)COCc1ccco1)c1cccs1` (configuration not stated), the viability in test [1] is 114% (inactive); in test [2], 83.7% (inactive); in [3] (setting [13]) it was 84.3%; in test [3] (setting [14]), 83.7%; in [9], 92.8% (inactive). Besides, the differential viability (reversal) in test [3] (H69AR cells + 2 uM doxorubicin) was -0.665% (inactive). In addition, the inhibition was -6.62% (inactive) in test [4], -5.56% (inactive) in test [5] and 1.09% (inactive) in test [10]. For the same compound, the growth inhibition in test [6] was -10.3% (inactive); in test [7] it was 2.05% (inactive). Besides, in [8], the viability increase was -3.34% (inactive). Further, the RAM network inhibition in test [11] is 6.29% (inactive).
`COC(=O)c1ccc(Nc2ncnc3c2cnn3-c2cccc(C)c2)cc1`: the growth inhibition in [6] was -13% (inactive); in test [7], -25.2% (inactive). For the same compound, the viability increase in test [8] was -3.78% (inactive). Also, the viability in test [9] is 109% (inactive); in [12], 93.4% (inactive). Further, in test [11], the RAM network inhibition is 10.5% (inactive).
Consider `COc1ccc(C(=O)n2nc(C)cc2C)cc1Br`, for which the growth inhibition was -8.38% (inactive) in test [6] and -1.95% (inactive) in test [7]. In addition, the viability increase in test [8] was -0.08% (inactive). The figures for the viability in test [9] and in [12] were 101% (inactive) and 99.3% (inactive), respectively. Moreover, the RAM network inhibition in test [11] was -0.42% (inactive).

For the origin of these results see PubChem BioAssay.
